Compounds with a hit are over-represented: about 1.2% of the library has one in this group of screens.
pCIP destab = p/CIP-EGFP fusion destabilizers, primary screen, fluorescence, F442A cells; 290,000 tested, 0.01% active; Q05BA5; 16 h; decrease of EGFP signal, % at 10 µM;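 active means EGFP signal decrease of at least 30% at 10 µM or well 3 SD below plate mean, unless failing retest; inactive means the rest, including hits failing retest or dose response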
Target sequence (Q05BA5 1-1403): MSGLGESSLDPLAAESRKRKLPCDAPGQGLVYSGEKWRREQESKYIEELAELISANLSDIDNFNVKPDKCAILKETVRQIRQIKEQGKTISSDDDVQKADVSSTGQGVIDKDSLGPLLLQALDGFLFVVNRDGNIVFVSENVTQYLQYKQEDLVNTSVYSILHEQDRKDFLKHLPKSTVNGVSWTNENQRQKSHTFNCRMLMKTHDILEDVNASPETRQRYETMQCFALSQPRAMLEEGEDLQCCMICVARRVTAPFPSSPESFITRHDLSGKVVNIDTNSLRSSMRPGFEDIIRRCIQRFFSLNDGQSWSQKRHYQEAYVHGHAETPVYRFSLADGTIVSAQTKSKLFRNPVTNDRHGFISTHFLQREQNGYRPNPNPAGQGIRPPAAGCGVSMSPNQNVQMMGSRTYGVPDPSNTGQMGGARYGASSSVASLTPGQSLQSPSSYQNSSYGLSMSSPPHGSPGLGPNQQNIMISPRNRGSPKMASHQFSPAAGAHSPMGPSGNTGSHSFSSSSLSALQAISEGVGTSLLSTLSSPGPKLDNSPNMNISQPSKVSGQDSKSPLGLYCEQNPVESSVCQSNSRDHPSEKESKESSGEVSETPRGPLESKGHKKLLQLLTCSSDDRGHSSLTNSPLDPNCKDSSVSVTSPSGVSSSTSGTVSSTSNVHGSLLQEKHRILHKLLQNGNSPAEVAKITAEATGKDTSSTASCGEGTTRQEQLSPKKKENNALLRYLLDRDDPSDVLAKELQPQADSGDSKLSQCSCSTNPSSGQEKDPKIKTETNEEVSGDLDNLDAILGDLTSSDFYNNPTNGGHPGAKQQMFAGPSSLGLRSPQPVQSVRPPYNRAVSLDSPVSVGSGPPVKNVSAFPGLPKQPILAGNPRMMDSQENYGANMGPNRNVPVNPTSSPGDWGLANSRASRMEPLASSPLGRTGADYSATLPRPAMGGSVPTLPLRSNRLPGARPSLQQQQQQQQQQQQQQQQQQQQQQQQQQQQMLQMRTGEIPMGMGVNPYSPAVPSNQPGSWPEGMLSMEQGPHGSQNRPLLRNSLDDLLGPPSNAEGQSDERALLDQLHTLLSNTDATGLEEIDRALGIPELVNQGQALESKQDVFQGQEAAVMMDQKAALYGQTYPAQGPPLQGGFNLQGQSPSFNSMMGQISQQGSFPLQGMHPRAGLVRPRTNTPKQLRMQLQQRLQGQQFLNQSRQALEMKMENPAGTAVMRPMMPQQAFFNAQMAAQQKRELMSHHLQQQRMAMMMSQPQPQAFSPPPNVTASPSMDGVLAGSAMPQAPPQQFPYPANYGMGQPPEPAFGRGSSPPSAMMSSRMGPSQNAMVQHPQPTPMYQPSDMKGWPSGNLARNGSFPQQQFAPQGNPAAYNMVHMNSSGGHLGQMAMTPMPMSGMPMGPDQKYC
GASC-1 inh = inhibitors of GASC-1 histone demethylase, primary screen, biochemical, fluorescence, DELFIA europium; Lysine-specific demethylase 4C (Homo sapiens), Q9H3R0; GST-JMJD2C(1-420) H3K9me3 demethylation; inhibition, % at 2.35 µM; 330,000 tested, 0.069% active;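 active means more than half of a compound's replicate wells show inhibition beyond 50%, single wells judged on their own value; inconclusive means some, but no more than half, of replicates pass 50% inhibition; inactive means no replicate passes 50% inhibition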;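 further: signal counts dimethyl H3K9 product captured on neutravidin plate; 0% = median of DMSO wells and 100% = 0.3 times that DMSO median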
GPR7 antag = GPR7 receptor antagonists, primary screen, cell-based, fluorescence, single concentration; GPR7-expressing cells, fluorescence antagonist assay; 290,000 tested, 1.1% active; inhibition, % at 4.4 µM; Neuropeptides B/W receptor type 1 (Homo sapiens), P48145; in the data active means inhibition above about 16%, passing the limit was not always enough;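 further: cells stimulated with the agonist NPW; 0% = agonist with vehicle and 100% = vehicle without agonist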
VLA-4 inh = inhibition in human VLA-4 binding assay, primary screen, VLA-4 allosteric modulator project, MLPCN library, flow cytometry, VLA-4 expressing cells; Integrin alpha-4 (Homo sapiens), P13612; ligand binding flow cytometry; inhibition, % (about 7 µM as worked out from the volumes in the protocol); 330,000 tested, 0.2% active; in the data active means inhibition above about 50%
The depositor's hits bear a star; ! = not active in a repeat.

`COc1ccc2[nH]c3c(c2c1)CCn1c-3nc2sc(C(=O)Nc3ccccc3)c(C)c2c1=O` gave pCIP destab -16 and GPR7 antag 9.
CCOC(=O)c1ccc(NC(=S)NC(=O)COc2ccccc2)cc1 was read as pCIP destab -2, GASC-1 inh -9, GPR7 antag -10 and VLA-4 inh 11.
`CC(Sc1nnc(-c2ccc(OC(F)F)cc2)n1N)C(=O)NCC1CCCO1` (stereo not drawn) gave GASC-1 inh -1 and VLA-4 inh 5.
Cc1ccc(Nc2nnc(-c3ccncc3)s2)c(Br)c1 was read as pCIP destab 4, GASC-1 inh 17, GPR7 antag 7 and VLA-4 inh -10.
For CC1=CC(=O)C(C(C)C)=C/C1=N/OS(=O)(=O)c1ccccc1 the results were pCIP destab -3, GASC-1 inh 1, GPR7 antag 81* and VLA-4 inh 0.
CCC1CCCCN1C(=O)c1noc(C(C)C)c1[N+](=O)[O-] (stereo not drawn) was read as pCIP destab 0, GASC-1 inh -5, GPR7 antag 19* and VLA-4 inh -5.
Screening Cc1cc2nc(N=C(N)N)nc(C)c2cc1C returned pCIP destab -40 and GPR7 antag 19*.
Screening CCN1C(=O)[C@H]2[C@@H](c3ccc(-c4ccc(OC)cc4)cc3)N3CCCC[C@@]3(C(=O)OC)[C@H]2C1=O returned GASC-1 inh 1 and VLA-4 inh 8.
For CCCOc1ncnc2c1[nH]c1ccccc12 the results were pCIP destab -3, GASC-1 inh 1, GPR7 antag -6 and VLA-4 inh 2.
`COc1ccc2c(c1)C(C)=CC(C)(C)N2S(=O)(=O)c1ccc(Br)cc1` gave pCIP destab -37, GASC-1 inh -21, GPR7 antag 29* and VLA-4 inh 24.
For O=[N+]([O-])c1ccc(N2CCN(c3cccc(Cl)c3)CC2)cn1 the results were pCIP destab 8, GASC-1 inh -11, GPR7 antag 21* and VLA-4 inh 6.
O=c1c2ccccc2ncn1CCCOc1ccccc1[N+](=O)[O-] was read as pCIP destab 2, GASC-1 inh -1, GPR7 antag -2 and VLA-4 inh -1.
For CO[C@@]1(NC(=O)Cc2cccs2)C(=O)N2C(C(=O)O)=C(COC(N)=O)CS[C@@H]21 the results were pCIP destab -3, GASC-1 inh -6, GPR7 antag -7 and VLA-4 inh 52*.
`CC[C@]12c3[nH]c4ccccc4c3CCN1C(=O)C(CC(=O)NCCCOC)C[C@@H]2C(=O)N1CCN(C(=O)C2CC2)CC1` (stereo partly drawn) gave GASC-1 inh 53* and VLA-4 inh 20.
Screening Cc1cc([N+](=O)[O-])cnc1Sc1nccn1C returned pCIP destab 6, GASC-1 inh 6, GPR7 antag -7 and VLA-4 inh 5.
For CC1(C)C(=O)Nc2ccccc2N1C(=O)COc1ccc(C#N)cc1 the results were VLA-4 inh -5.
`O=C(Cn1nnc(-c2cccs2)n1)Nc1ccccc1C(F)(F)F` gave pCIP destab -14, GASC-1 inh 1, GPR7 antag -8 and VLA-4 inh 1.
For CCOC(=O)[C@@H]1[C@H]2COc3ccccc3[C@H]2N2C(=O)N(c3ccc(C(F)(F)F)cc3)C(=O)[C@]12C the results were pCIP destab -5, GASC-1 inh -1, GPR7 antag -1 and VLA-4 inh 4.
Screening CC(C)NC(=O)N1c2ccccc2Sc2ccccc21 returned pCIP destab -8, GASC-1 inh 10, GPR7 antag -4 and VLA-4 inh -3.
Screening CC(=O)Nc1ccc(S(=O)(=O)N2CCN(S(=O)(=O)N3CCCCCC3)CC2)cc1 returned pCIP destab -4, GASC-1 inh 9, GPR7 antag 19* and VLA-4 inh 5.
For O=C(NCc1cccnc1)/C(=C/c1ccc(-c2ccc(Cl)cc2)o1)S(=O)(=O)c1ccccc1 the results were pCIP destab 2, GASC-1 inh -7, GPR7 antag 27* and VLA-4 inh 13.
Screening O=C(CN(Cc1ccc(Br)cc1)S(=O)(=O)c1ccccc1)NCc1cccnc1 returned pCIP destab 3, GASC-1 inh -2, GPR7 antag -8 and VLA-4 inh 11.
For CCN1C(=S)N[C@@H](c2cccc(F)c2)C(C(=O)OC)=C1C the results were pCIP destab -3, GASC-1 inh -6, GPR7 antag -2 and VLA-4 inh 35.
Screening O=C(Nc1ccc(N2CCOCC2)cc1)c1ccc(COc2ccccc2)cc1 returned pCIP destab 2, GASC-1 inh -5, GPR7 antag 1 and VLA-4 inh 14.
For Cc1cccc(OCc2n(CC(=O)OC3CC(C)CCC3C(C)C)c3ccccc3[n+]2C)c1 (stereo not drawn) the results were pCIP destab -39, GASC-1 inh -16, GPR7 antag 61* and VLA-4 inh 12.
COc1ccc(NC(=O)/C(C#N)=C/c2ccc(Sc3nncn3C)c([N+](=O)[O-])c2)cc1 was read as pCIP destab 0, GASC-1 inh 7, GPR7 antag -16 and VLA-4 inh 52*.
CN(C)CCCNS(=O)(=O)c1ccc(N2CCC(c3ccc(Cl)cc3)=N2)cc1 was read as pCIP destab -10, GASC-1 inh 8, GPR7 antag 41* and VLA-4 inh 46.
For CCOC(=O)[C@H]1[C@H]2COc3ccc(OC)cc3[C@@H]2N2C(=O)c3cc(C)ccc3NC(=O)[C@@]12C the results were GASC-1 inh 52*.
Screening CC(SCC(=O)Nc1ccc(S(=O)(=O)N2CCCCC2)cc1)C(=O)O (stereo not drawn) returned pCIP destab -18, GASC-1 inh -6, GPR7 antag 19* and VLA-4 inh -22.
Screening COc1ccc(NC(=O)Cn2nnc(-c3ccccc3NS(=O)(=O)c3ccc(OC)cc3)n2)cc1 returned pCIP destab 1, GASC-1 inh 0, GPR7 antag 26* and VLA-4 inh 23.
`C/C(=N/NC(=O)c1ccco1)c1cccc(NC(=O)c2ccc(C)s2)c1` gave pCIP destab 1, GASC-1 inh -16, GPR7 antag 20* and VLA-4 inh 19.
For CC1(NC(=O)Nc2cccc3ccccc23)CCS(=O)(=O)C1 (stereo not drawn) the results were pCIP destab -4, GASC-1 inh -2, GPR7 antag -5 and VLA-4 inh 0.
COc1ccc2sc(NC(C)=O)nc2c1 was read as pCIP destab -3, GASC-1 inh -4, GPR7 antag 12 and VLA-4 inh -7.
O=C(Cc1ncc(C(F)(F)F)cc1Cl)N1CCN(c2ccc(F)cc2)CC1 was read as pCIP destab -7, GASC-1 inh 7, GPR7 antag 3 and VLA-4 inh 1.
For COC(=O)CNC(=O)c1c(-c2c(Cl)cccc2Cl)noc1C the results were pCIP destab -8, GASC-1 inh -3, GPR7 antag -7 and VLA-4 inh 3.
Screening Cn1c(=O)c2c(ncn2CC(COCc2ccccc2)OCc2ccccc2)n(C)c1=O (stereo not drawn) returned pCIP destab 0, GASC-1 inh -24, GPR7 antag -3 and VLA-4 inh -8.
